According to PubChem BioAssay AID1159580 (chemical genetic matrix, 2015):
In all, about 5,500 compounds went through this assay and about 2,000 (36%) were called active. About 18% were inconclusive and are not listed. No stated cut-off is given here; in the data, active means normalized growth mostly below about 0.91 (no sharp cut-off); inconclusive means no clear call, values can overlap the other calls; inactive means mostly above about 0.92. Some of the results follow.

Assay: chemical genetic growth profiling, strain panel (AID 1159580);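 further: tested at 20 µM; growth read once vehicle control cultures reached saturation at 30 °C; 1 = growth at the plate median or of vehicle wells; lower values mean less growth of the strain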
Details: growth OD

Measured: normalized growth

O=C(O)COc1ccc(Cl)cc1Cl
inactive: S. cerevisiae deletion strains, locus YJR043C, strain POL32, active compounds read low 1.02 | S. cerevisiae deletion strains, locus YJR075W, strain HOC1, active compounds read low 1.02 | S. cerevisiae deletion strains, locus YKL009W, strain mrt4, active compounds read low 1.04 | S. cerevisiae deletion strains, locus YKL068W, active compounds read low 1.01 | S. cerevisiae deletion strains, locus YKL085W, strain MDH1 (second series), active compounds read low 1.01 | S. cerevisiae deletion strains, locus YKL085W, strain MDH1, active compounds read low 1.01 | S. cerevisiae deletion strains, locus YKL160W, strain elf1, active compounds read low 0.996 | S. cerevisiae deletion strains, locus YKL190W, strain CNB1, active compounds read low 1.02 | S. cerevisiae deletion strains, locus YKR001C, strain vps1, active compounds read low 1.04 | S. cerevisiae deletion strains, locus YKR026C, strain gcn3, active compounds read low 0.988 | S. cerevisiae deletion strains, locus YKR091W, strain srl3, active compounds read low 0.999 | S. cerevisiae deletion strains, locus YLL001W, strain dnm1, active compounds read low 1 | S. cerevisiae deletion strains, locus YLL026W, active compounds read low 0.988 | S. cerevisiae deletion strains, locus YLL041C, strain sdh2, active compounds read low 0.995 | S. cerevisiae deletion strains, locus YLR027C, strain aat2, active compounds read low 0.993 | S. cerevisiae deletion strains, locus YLR039C, strain RIC1, active compounds read low 1.04 | S. cerevisiae deletion strains, locus YLR058C, strain SHM2, active compounds read low 1.01 | S. cerevisiae deletion strains, locus YLR102C, strain apc9, active compounds read low 1.03 | S. cerevisiae deletion strains, locus YLR221C, strain rsa3, active compounds read low 0.989 | S. cerevisiae deletion strains, locus YLR258W, strain gsy2, active compounds read low 0.994 | S. cerevisiae deletion strains, locus YLR262C, strain YPT6 (second series), active compounds read low 0.996 | S. cerevisiae deletion strains, locus YLR262C, strain YPT6, active compounds read low 1.08 | S. cerevisiae deletion strains, locus YLR268W, strain sec22, active compounds read low 1.02 | S. cerevisiae deletion strains, locus YLR320W, strain mms22, active compounds read low 0.991 | S. cerevisiae deletion strains, locus YLR330W, strain CHS5, active compounds read low 1.01 | S. cerevisiae deletion strains, locus YLR342W, strain FKS1 (second series), active compounds read low 1.03 | S. cerevisiae deletion strains, locus YLR342W, strain FKS1, active compounds read low 1 | S. cerevisiae deletion strains, locus YLR357W, strain rsc2, active compounds read low 0.989 | S. cerevisiae deletion strains, locus YLR370C, strain arc18, active compounds read low 0.994 | S. cerevisiae deletion strains, locus YLR371W, strain rom2, active compounds read low 1.03 | S. cerevisiae deletion strains, locus YLR384C, strain iki3, active compounds read low 0.997 | S. cerevisiae deletion strains, locus YLR418C, strain cdc73, active compounds read low 1.06 | S. cerevisiae deletion strains, locus YML016C, strain PPZ1, active compounds read low 1.01 | S. cerevisiae deletion strains, locus YML032C, strain rad52, active compounds read low 1.04 | S. cerevisiae deletion strains, locus YML120C, strain ndi1, active compounds read low 0.989 | S. cerevisiae deletion strains, locus YML124C, strain tub3, active compounds read low 1.02 | S. cerevisiae deletion strains, locus YMR058W, strain fet3, active compounds read low 0.999 | S. cerevisiae deletion strains, locus YMR078C, strain ctf18, active compounds read low 1.02 | S. cerevisiae deletion strains, locus YMR125W, strain sto1, active compounds read low 0.993 | S. cerevisiae deletion strains, locus YMR129W, active compounds read low 0.996 | S. cerevisiae deletion strains, locus YMR205C, strain PFK2, active compounds read low 0.984 | S. cerevisiae deletion strains, locus YMR223W, strain ubp8, active compounds read low 1.03 | S. cerevisiae deletion strains, locus YMR231W, strain pep5, active compounds read low 0.992 | S. cerevisiae deletion strains, locus YMR263W, strain SAP30, active compounds read low 1.01 | S. cerevisiae deletion strains, locus YMR307W, strain GAS1, active compounds read low 1.04 | S. cerevisiae deletion strains, locus YNL067W, strain RPL9B, active compounds read low 1.02 | S. cerevisiae deletion strains, locus YNL071W, strain lat1, active compounds read low 1.01 | S. cerevisiae deletion strains, locus YNL128W, strain TEP1, active compounds read low 1.02 | S. cerevisiae deletion strains, locus YNL153C, strain GIM3, active compounds read low 0.993 | S. cerevisiae deletion strains, locus YNL209W, strain ssb2, active compounds read low 1 | S. cerevisiae deletion strains, locus YNL233W, strain BNI4, active compounds read low 1.03 | S. cerevisiae deletion strains, locus YNL248C, strain rpa49, active compounds read low 0.989 | S. cerevisiae deletion strains, locus YNL250W, strain rad50, active compounds read low 1.02 | S. cerevisiae deletion strains, locus YNL271C, strain bni1, active compounds read low 1.02 | S. cerevisiae deletion strains, locus YNL298W, strain CLA4, active compounds read low 1.04 | S. cerevisiae deletion strains, locus YNL307C, strain MCK1, active compounds read low 1.03 | S. cerevisiae deletion strains, locus YNL322C, strain KRE1 (second series), active compounds read low 0.994 | S. cerevisiae deletion strains, locus YNL322C, strain KRE1, active compounds read low 1.01 | S. cerevisiae deletion strains, locus YNR049C, strain mso1, active compounds read low 0.993 | S. cerevisiae deletion strains, locus YNR052C, strain pop2, active compounds read low 1.03 | S. cerevisiae deletion strains, locus YOL006C, strain TOP1, active compounds read low 1.08 | S. cerevisiae deletion strains, locus YOL012C, strain htz1 1.3 | S. cerevisiae deletion strains, locus YOL147C, strain pex11, active compounds read low 1.02 | S. cerevisiae deletion strains, locus YOR001W, strain rrp6, active compounds read low 0.993 | S. cerevisiae deletion strains, locus YOR061W, strain CKA2, active compounds read low 1.01 | S. cerevisiae deletion strains, locus YOR069W, strain VPS5, active compounds read low 1.01 | S. cerevisiae deletion strains, locus YOR070C, strain gyp1, active compounds read low 1 | S. cerevisiae deletion strains, locus YOR080W, strain dia2, active compounds read low 0.996 | S. cerevisiae deletion strains, locus YOR083W, strain WHI5, active compounds read low 0.998 | S. cerevisiae deletion strains, locus YOR106W, strain vam3, active compounds read low 0.994 | S. cerevisiae deletion strains, locus YOR136W, strain idh2, active compounds read low 1.02 | S. cerevisiae deletion strains, locus YOR144C, strain elg1, active compounds read low 1.02 | S. cerevisiae deletion strains, locus YOR184W, strain ser1, active compounds read low 1.03 | S. cerevisiae deletion strains, locus YOR265W, strain rbl2, active compounds read low 0.992 | S. cerevisiae deletion strains, locus YOR270C, strain vph1, active compounds read low 1.01 | S. cerevisiae deletion strains, locus YOR290C, strain snf2, active compounds read low 1 | S. cerevisiae deletion strains, locus YOR316C, strain cot1, active compounds read low 1.03 | S. cerevisiae deletion strains, locus YPL051W, strain arl3, active compounds read low 0.993 | S. cerevisiae deletion strains, locus YPL055C, strain LGE1, active compounds read low 1.03 | S. cerevisiae deletion strains, locus YPL078C, strain atp4, active compounds read low 0.999 | S. cerevisiae deletion strains, locus YPL106C, strain sse1, active compounds read low 0.983 | S. cerevisiae deletion strains, locus YPL240C, strain hsp82, active compounds read low 0.993 | S. cerevisiae deletion strains, locus YPL241C, strain CIN2, active compounds read low 1.01 | S. cerevisiae deletion strains, locus YPR119W, strain clb2, active compounds read low 1.01 | S. cerevisiae deletion strains, locus YPR141C, strain kar3, active compounds read low 1.03 | S. cerevisiae deletion strains, locus YPR163C, strain tif3, active compounds read low 1.02 | S. cerevisiae deletion strains, locus YPR167C, strain met16, active compounds read low 1.03 | S. cerevisiae deletion strains, strain wtn01, active compounds read low 1.02 | S. cerevisiae strains, strain wild type, active compounds read low 1.01
